# Experimental data: PubChem BioAssay (NCATS)
# Where “and” joins values, the source holds several entries; their conditions need not be identical. Identical values can stand only once. A number with no mark means an inactive call. Records with an inconclusive call do not appear. Entries that show only a call come without a potency. Calls of active or inactive are those of the source. Unless noted, calls come from the whole dose curve.
# Tests used:
# [1] = target: Estrogen receptor (Homo sapiens) (UniProt P03372); assay: qHTS assay for small molecule agonists of estrogen receptor alpha signaling (AID 588514); note: nearly all actives have a fitted effect of over 70% in size
# How it was run: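 Reporter-gene assay. […] controls beta-lactamase in HEK 293 GripTite cells; after 18 hrs with compound, CCF4 substrate is added for 2 hrs and fluorescence is read.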
# [2] = target: Bile acid receptor (Homo sapiens) (UniProt Q96RI1); assay: qHTS assay for small molecule antagonists of farnesoid X receptor signaling (AID 588526); note: potency is the fitted concentration of half-maximal effect
# How it was run: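 Concentration-response titrations were fitted to the Hill equation for half-maximal inhibition and maximal response, with data normalised to 50 uM chenodeoxycholic acid and DMSO control wells. Cells: FXR-UAS-bla HEK293T, dialyzed FBS.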
# [3] = target: Glucocorticoid receptor (Homo sapiens) (UniProt P04150); assay: qHTS assay for small molecule agonists of glucocorticoid receptor signaling (AID 588532; active = well fitted curve in the direction sought with a large enough effect in the signal ratio, with a control signal flat; the % refers to the signal ratio); conditions: HeLa MMTV-bla, beta-lactamase ratio, agonist, 18 h; activation: stronger effect = higher value, percent of dexamethasone control, DMSO zero
# How it was run: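 MMTV-bla HeLa, beta-lactamase reporter; medium with 1% charcoal/dextran-stripped FBS; cpds up to 92 uM, 18 h, 37 C; CCF4 readout 460/530 nm; Hill fit → EC50, efficacy vs 0.1 uM dexamethasone = 100%.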
# [4] = target: Glucocorticoid receptor (Homo sapiens) (UniProt P04150); assay: qHTS assay for small molecule antagonists of glucocorticoid receptor signaling (AID 588533; active = well fitted inhibition curve with a large enough effect in the signal ratio, with a control signal flat, not every such curve was filed as active; the % refers to the signal ratio;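 note: cells stimulated with 2 nM dexamethasone as agonist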)
# How it was run: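 Antagonist-mode qHTS: compound titrations added to GRE-bla HeLa cells, then dexamethasone 2 nM final; 18 h, 37 C. CCF4 FRET fluorescence normalized to dexamethasone and DMSO; IC50 from Hill fit.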
# [5] = target: Peroxisome proliferator-activated receptor gamma (Homo sapiens) (UniProt P37231); assay: qHTS assay for small molecule antagonists of peroxisome proliferator-activated receptor gamma signaling (AID 588537; active = well fitted inhibition curve with a large enough effect in the signal ratio, with a control signal flat, not every such curve was filed as active; the % refers to the signal ratio;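 note: reporter cells co-stimulated with 50 nM rosiglitazone agonist during compound treatment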)
# How it was run: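 PPAR-gamma-UAS-bla HEK293 cells (3000/well, 1% charcoal/dextran-stripped FBS) were preincubated 6-6.5 h at 37 C, given titrated compounds, then stimulated with 50 nM rosiglitazone for 16 h. Beta-lactamase activity was read with CCF4 dye; IC50 came from Hill fits.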
# [6] = target: Androgen receptor (Homo sapiens) (UniProt P10275); assay: qHTS assay for small molecule agonists of androgen receptor signaling (AID 588515; active = well fitted curve in the direction sought with a large enough effect in the signal ratio, with a control signal flat; the % refers to the signal ratio); conditions: AR-UAS-bla HEK293, beta-lactamase ratio, agonist 16 h; stronger effect = higher value
# How it was run: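 EC50 and efficacy came from Hill fits of titrations (up to 92 uM) normalized to 30 nM R1881 as 100% and DMSO as 0%. Compound exposure was 16 h at 37 C on AR-UAS-bla HEK293 cells, with a 405/460/530 nm CCF4 fluorescence read.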
# [7] = target: Peroxisome proliferator-activated receptor gamma (Homo sapiens) (UniProt P37231); assay: qHTS assay for small molecule agonists of peroxisome proliferator-activated receptor gamma signaling (AID 588536; active = well fitted curve in the direction sought with a large enough effect in the signal ratio, with a control signal flat, not every such curve was filed as active; the % refers to the signal ratio; note: potency is the fitted concentration of half-maximal effect)
# How it was run: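 PPAR-gamma-UAS-bla HEK293 cells in medium with 1% charcoal/dextran-treated FBS were exposed to compounds for 16 h at 37 C. Beta-lactamase activity was read with CCF4 substrate (405 nm excitation, 460/530 nm emission).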
# [8] = qHTS assay for small molecule agonists of the antioxidant response element (ARE) signaling pathway (AID 651741; active = well fitted activation curve with a large enough effect in the signal ratio; the % refers to the signal ratio; note: potency is the fitted concentration of half-maximal effect)
# How it was run: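 ARE-bla HepG2 cells (beta-lactamase reporter under ARE control) were plated at 2,000 cells/well, preincubated 5 h at 37 C/5% CO2, then treated with DMSO-dissolved compounds for 16 h at 37 C; LiveBLAzer B/G FRET substrate added, fluorescence read after 2 h at room temperature.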
# [9] = qHTS assay for small molecule activators of the human pregnane X receptor (PXR) signaling pathway (AID 720659; call rule not given here)
# [10] = target: Thyroid hormone receptor beta (Homo sapiens) (UniProt P10828); assay: qHTS assay for small molecule antagonists of thyroid hormone receptor beta signaling (AID 588547; active = well fitted inhibition curve with a large enough effect in the signal ratio, with a control signal flat, not every such curve was filed as active; the % refers to the signal ratio;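 note: cells stimulated with 0.4 nM T3 agonist during compound exposure; series mostly up to about 77 µM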); conditions: TR-UAS-bla HEK293, beta-lactamase ratio, antagonist mode, 18 h
# How it was run: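 TR-UAS-bla GripTite HEK293 cells in 2% charcoal/dextran FBS medium were preincubated 4 h at 37 C, given compound (0.59 nM to 92 uM) plus 0.4 nM T3 (final) for 18 h, then CCF4 for 2 h at RT; Hill fit gave IC50.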
# [11] = target: Cytochrome P450 3A4 (Homo sapiens) (UniProt P08684); assay: qHTS Assay for Inhibitors and Substrates of Cytochrome P450 3A4 (AID 884; active = well fitted curve in the direction sought with a large enough effect; an effect the other way counts as inactive or inconclusive; note: potency is the fitted concentration of half-maximal effect; nearly all actives have a fitted effect of over 50% in size)
# How it was run: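 20 nM human CYP3A4 with 25 uM Luciferin-PPXE (at KM) in 200 mM KPO4, preincubated 10 min with compound; NADPH regeneration started a 60 min RT reaction. Luciferin detected by luminescence, normalized to 57 uM ketoconazole as full inhibition.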
# [12] = target: Cytochrome P450 3A4 (Homo sapiens) (UniProt P08684); assay: qHTS Assay for Activators of Cytochrome P450 3A4 (AID 885; active = well fitted curve in the direction sought with a large enough effect; an effect the other way counts as inactive or inconclusive; note: nearly all actives have a fitted effect of over 65% in size)
# How it was run: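 20nM CYP3A4 + 25uM Luciferin-PPXE (=KM), 200mM KPO4; cpd 10 min RT; NADPH regen, 60 min RT; stop w/ detection buffer, 20 min; luminescence. Normalized to 57 uM ketoconazole.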
# [13] = Confirmation and Secondary Assay for Modulators of Hemoglobin Beta Chain Splicing at IVS2 654 locus (AID 910; active = well fitted curve in the direction sought with a large enough effect; an effect the other way counts as inactive or inconclusive;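 note: per-well total GFP intensity by laser scanning cytometry after 2-day treatment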)
# How it was run: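 HeLa cells stably carrying EGFP interrupted by mutant beta-globin IVS2-654 intron (CMV-driven) were treated with compound for 2 days at 37C; corrected splicing was scored as total peak GFP intensity per well (488 nm excitation, 500-520 nm emission).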
# [14] = Confirmation and Secondary Assay for Modulators of Hemoglobin Beta Chain Splicing at IVS2 705 locus (AID 930; active = well fitted curve in the direction sought with a large enough effect; an effect the other way counts as inactive or inconclusive;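 note: HeLa cells stably expressing the EGFP-705 splicing reporter; GFP fluorescence per well restored by corrected splicing of the IVS2-705 intron in EGFP; series mostly up to about 46 µM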)
# How it was run: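 Splice-correction reporter: EGFP cDNA split by beta-globin intron 2 bearing the 705 mutation, stably in HeLa. Compound incubation 2 days, 37C; fluorescent objects 5-250 µm summed per well.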
# Sequence of Peroxisome proliferator-activated receptor gamma (Homo sapiens) (P37231 whole entry, looked up): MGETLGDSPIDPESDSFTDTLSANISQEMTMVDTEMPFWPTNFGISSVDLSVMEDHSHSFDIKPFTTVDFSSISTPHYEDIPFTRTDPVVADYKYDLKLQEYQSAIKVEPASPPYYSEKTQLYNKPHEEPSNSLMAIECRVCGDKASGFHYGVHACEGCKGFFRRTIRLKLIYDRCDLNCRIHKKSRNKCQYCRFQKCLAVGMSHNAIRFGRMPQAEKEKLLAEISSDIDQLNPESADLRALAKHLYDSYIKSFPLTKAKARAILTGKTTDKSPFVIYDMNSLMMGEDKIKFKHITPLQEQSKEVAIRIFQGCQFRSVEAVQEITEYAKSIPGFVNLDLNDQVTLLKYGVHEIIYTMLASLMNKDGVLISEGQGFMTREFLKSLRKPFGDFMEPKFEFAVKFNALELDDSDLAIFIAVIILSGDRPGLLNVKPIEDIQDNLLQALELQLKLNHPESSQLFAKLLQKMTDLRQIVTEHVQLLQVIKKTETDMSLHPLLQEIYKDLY
# Sequence of Thyroid hormone receptor beta (Homo sapiens) (P10828 whole entry, looked up): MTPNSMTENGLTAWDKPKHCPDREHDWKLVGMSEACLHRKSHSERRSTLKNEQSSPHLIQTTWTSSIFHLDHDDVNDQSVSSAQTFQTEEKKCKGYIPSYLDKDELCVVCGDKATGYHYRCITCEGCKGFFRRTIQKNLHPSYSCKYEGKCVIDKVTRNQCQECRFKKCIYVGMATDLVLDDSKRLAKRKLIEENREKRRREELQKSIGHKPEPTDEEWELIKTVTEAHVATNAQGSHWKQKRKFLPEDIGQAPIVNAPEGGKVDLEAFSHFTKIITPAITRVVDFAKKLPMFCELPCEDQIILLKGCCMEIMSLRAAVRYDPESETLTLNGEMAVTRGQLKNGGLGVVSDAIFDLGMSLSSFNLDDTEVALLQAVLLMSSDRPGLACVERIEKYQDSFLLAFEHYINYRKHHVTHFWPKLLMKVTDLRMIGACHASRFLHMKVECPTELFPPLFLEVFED
# Sequence of Bile acid receptor (Homo sapiens) (Q96RI1 whole entry, looked up): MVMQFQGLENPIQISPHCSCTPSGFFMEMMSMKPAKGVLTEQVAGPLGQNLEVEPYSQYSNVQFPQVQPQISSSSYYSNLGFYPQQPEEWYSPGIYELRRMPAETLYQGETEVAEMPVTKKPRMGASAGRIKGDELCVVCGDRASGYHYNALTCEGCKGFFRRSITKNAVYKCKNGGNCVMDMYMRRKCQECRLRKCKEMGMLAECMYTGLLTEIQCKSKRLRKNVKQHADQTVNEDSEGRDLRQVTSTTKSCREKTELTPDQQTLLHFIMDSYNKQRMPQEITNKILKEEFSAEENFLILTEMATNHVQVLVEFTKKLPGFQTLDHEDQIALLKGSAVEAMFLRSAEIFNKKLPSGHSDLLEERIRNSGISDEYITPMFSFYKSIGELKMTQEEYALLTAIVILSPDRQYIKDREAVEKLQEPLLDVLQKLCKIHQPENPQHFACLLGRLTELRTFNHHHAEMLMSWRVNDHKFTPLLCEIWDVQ
# Sequence of Estrogen receptor (Homo sapiens) (P03372 whole entry, looked up): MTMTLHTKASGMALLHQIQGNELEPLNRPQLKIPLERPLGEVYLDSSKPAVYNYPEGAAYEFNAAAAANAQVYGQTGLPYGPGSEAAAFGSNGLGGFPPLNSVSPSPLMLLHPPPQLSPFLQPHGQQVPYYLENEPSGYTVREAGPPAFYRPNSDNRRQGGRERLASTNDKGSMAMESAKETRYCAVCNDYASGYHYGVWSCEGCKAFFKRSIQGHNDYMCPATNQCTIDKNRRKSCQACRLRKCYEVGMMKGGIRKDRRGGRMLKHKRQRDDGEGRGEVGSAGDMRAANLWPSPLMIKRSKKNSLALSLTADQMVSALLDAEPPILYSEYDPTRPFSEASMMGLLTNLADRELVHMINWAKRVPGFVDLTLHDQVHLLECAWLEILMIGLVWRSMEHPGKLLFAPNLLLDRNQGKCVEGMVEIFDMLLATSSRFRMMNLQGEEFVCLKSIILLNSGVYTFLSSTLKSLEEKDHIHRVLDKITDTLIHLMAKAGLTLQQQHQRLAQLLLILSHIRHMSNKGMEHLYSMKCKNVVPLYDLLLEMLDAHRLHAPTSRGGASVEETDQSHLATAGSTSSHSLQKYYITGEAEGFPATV
# Sequence of Glucocorticoid receptor (Homo sapiens) (P04150 whole entry, looked up): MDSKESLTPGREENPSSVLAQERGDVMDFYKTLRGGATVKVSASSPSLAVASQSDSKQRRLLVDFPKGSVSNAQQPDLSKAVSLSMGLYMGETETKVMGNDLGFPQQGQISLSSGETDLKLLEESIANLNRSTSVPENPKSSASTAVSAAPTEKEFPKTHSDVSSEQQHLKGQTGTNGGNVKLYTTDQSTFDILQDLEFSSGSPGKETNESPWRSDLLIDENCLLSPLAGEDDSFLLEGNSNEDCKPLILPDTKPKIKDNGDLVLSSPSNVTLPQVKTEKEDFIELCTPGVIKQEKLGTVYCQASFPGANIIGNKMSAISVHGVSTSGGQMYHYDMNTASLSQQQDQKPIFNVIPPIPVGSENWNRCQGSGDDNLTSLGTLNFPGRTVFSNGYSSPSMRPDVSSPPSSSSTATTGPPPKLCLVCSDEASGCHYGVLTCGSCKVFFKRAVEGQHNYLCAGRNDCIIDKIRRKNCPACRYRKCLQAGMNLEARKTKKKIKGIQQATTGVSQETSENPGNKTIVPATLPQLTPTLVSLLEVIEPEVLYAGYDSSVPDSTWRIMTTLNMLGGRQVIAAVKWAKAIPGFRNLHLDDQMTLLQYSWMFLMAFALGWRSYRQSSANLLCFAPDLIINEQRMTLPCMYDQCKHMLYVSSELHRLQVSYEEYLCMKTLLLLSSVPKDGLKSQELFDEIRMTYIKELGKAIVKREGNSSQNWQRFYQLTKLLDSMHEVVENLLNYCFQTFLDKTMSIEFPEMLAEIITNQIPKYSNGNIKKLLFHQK
# Sequence of Androgen receptor (Homo sapiens) (P10275 whole entry, looked up): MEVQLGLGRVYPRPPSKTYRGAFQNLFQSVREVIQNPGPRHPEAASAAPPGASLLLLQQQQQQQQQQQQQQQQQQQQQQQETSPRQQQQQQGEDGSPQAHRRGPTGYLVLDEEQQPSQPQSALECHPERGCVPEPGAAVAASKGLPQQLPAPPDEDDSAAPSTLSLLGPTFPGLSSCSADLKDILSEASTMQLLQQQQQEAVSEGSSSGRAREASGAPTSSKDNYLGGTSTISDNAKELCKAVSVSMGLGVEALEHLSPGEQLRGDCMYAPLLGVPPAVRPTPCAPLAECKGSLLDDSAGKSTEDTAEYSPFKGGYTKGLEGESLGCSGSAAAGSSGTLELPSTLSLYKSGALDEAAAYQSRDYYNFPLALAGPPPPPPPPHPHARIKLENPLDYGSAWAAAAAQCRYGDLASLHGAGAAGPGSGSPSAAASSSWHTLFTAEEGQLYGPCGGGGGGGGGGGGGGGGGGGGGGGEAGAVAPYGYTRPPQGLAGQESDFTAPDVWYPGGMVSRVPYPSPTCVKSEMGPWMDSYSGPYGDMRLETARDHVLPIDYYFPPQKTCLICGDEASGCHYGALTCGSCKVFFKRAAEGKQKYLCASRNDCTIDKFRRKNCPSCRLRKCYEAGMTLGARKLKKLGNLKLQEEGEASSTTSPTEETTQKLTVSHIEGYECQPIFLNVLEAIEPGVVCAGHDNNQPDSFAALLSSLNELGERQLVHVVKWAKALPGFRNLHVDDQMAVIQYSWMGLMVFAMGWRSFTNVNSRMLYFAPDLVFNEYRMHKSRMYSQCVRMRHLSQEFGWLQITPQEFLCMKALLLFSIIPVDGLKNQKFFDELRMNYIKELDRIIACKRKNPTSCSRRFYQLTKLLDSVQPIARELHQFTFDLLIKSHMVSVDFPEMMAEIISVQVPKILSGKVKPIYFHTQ
# Sequence of Cytochrome P450 3A4 (Homo sapiens) (P08684 whole entry, looked up): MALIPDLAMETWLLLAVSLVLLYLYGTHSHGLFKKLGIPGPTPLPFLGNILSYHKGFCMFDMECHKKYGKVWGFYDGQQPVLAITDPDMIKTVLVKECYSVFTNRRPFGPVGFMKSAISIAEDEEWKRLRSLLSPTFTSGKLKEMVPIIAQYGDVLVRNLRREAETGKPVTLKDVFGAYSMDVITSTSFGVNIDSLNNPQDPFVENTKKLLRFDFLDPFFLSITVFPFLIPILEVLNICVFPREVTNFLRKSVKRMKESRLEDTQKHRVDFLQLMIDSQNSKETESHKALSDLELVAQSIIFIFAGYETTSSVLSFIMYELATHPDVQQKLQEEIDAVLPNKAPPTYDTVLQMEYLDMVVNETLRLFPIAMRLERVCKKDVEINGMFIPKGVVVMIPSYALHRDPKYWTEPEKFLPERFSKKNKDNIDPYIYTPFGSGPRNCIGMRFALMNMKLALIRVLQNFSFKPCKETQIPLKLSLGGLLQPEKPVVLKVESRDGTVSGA
smiles,measurement,setting,value
CC(C)C1(C)N=C(c2nc3ccccc3cc2C(=O)O)NC1=O (centres undefined),Potency,[1],inactive
same,Potency,[2],inactive
same,activation,[3],2.3%
same,Potency,[4],inactive
same,Potency,[5],inactive
COP(=O)(OC)SCn1c(=O)oc2cc(Cl)cnc21,Potency,[1],inactive
same,activation,[6],7.35%
same,Potency,[4],inactive
same,Potency,[7],inactive
same,Potency,[8],27.3 µM (active)
same,outcome,[9],inactive
C#CCN1C(=O)COc2cc(F)c(N3C(=O)C4=C(CCCC4)C3=O)cc21,Potency,[1],inactive
same,activation,[6],8.69%
same,Potency,[4],inactive
same,Potency,[7],inactive
same,activity change % (negative = inhibition),[10],-4.79%
same,outcome,[9],inactive
CCCCCCCCCCCCCCC(Br)C(=O)O (centres undefined),Potency,[1],inactive
same,Potency,[2],inactive
same,activation,[3],-1.04%
same,Potency,[4],inactive
same,Potency,[5],inactive
same,Potency,[8],21.7 µM (active)
same,outcome,[9],inactive
Cc1cccc2sc3nncn3c12,Potency,[1],inactive
same,Potency,[2],inactive
same,Potency,[7],inactive
same,activity change % (negative = inhibition),[10],6.25%
same,Potency,[8],2.73 µM (active)
CC(C)(C)[C@@H](O)/C(=C\c1ccc(Cl)cc1Cl)n1cncn1,Potency,[1],inactive
same,Potency,[2],44.7 µM (active)
same,activation,[3],-11.9%
same,Potency,[4],inactive
same,activity change % (negative = inhibition),[10],-11.6%
same,Potency,[8],68.6 µM (active)
COC[C@H](C)N(C(=O)CCl)c1c(C)csc1C,Potency,[1],inactive
same,Potency,[2],inactive
same,activation,[3],-4.92%
same,Potency,[4],inactive
same,Potency,[7],inactive
same,activity change % (negative = inhibition),[10],-22.8%
same,Potency,[8],19.3 µM (active)
CC1(C)[C@H](C=C(Cl)Cl)[C@H]1C(=O)O[C@H](C#N)c1ccc(F)c(Oc2ccccc2)c1,Potency,[1],inactive
same,activation,[3],-0.69% and -0.284%
same,Potency,[4],inactive
same,Potency,[7],inactive
same,Potency,[5],inactive
same,activity change % (negative = inhibition),[10],-23.6%
CCC(C)(NC(=O)c1cc(Cl)c(C)c(Cl)c1)C(=O)CCl (centres undefined),Potency,[1],inactive
same,activation,[3],-7.44%
same,Potency,[4],inactive
same,Potency,[7],inactive
CCCCNC(=O)OCC#CI,Potency,[1],inactive
same,outcome,[9],inactive
CCSC(=O)N(CC)C1CCCCC1,Potency,[1],inactive
same,Potency,[2],inactive
same,activation,[3],-1.4%
same,Potency,[4],inactive
same,Potency,[7],inactive
same,Potency,[5],inactive
same,outcome,[9],inactive
CCC[CH2][Sn]([Cl])([CH2]CCC)[CH2]CCC,Potency,[1],inactive
same,Potency,[2],35.5 µM (active)
same,activation,[3],-5.41%
O=C(O)C(F)(F)C(F)(F)C(F)(F)C(F)(F)C(F)(F)C(F)(F)C(F)(F)C(F)(F)F,Potency,[1],inactive
same,Potency,[2],inactive
same,Potency,[4],inactive
same,Potency,[7],inactive
same,Potency,[5],inactive
same,activity change % (negative = inhibition),[10],1.6% and 0.325%
same,Potency,[8],24.3 µM (active)
same,outcome,[9],inactive
CCC(C)Nc1c([N+](=O)[O-])cc(C(C)(C)C)cc1[N+](=O)[O-] (centres undefined),Potency,[1],inactive
same,activation,[3],-11.2%
same,Potency,[4],inactive
same,Potency,[7],inactive
same,Potency,[5],inactive
CCCCOCN(C(=O)CCl)c1c(CC)cccc1CC,Potency,[1],inactive
same,Potency,[2],inactive
same,activation,[3],-1.18%
same,activity change % (negative = inhibition),[10],-14.9%
same,Potency,[8],24.3 µM (active)
COc1cc(OC)nc(NC(=O)NS(=O)(=O)c2ncccc2OCC(F)(F)F)n1,Potency,[1],inactive
same,activation,[3],3.36%
same,Potency,[4],inactive
same,Potency,[7],inactive
same,Potency,[5],inactive
same,Potency,[8],inactive
CCCCOCCOC(C)=O,Potency,[1],inactive
same,Potency,[2],inactive
same,Potency,[7],inactive
same,Potency,[5],inactive
same,activity change % (negative = inhibition),[10],-3.6%
same,outcome,[9],inactive
CC(C)=CC1[C@H](C(=O)OCc2cccc(Oc3ccccc3)c2)C1(C)C (some centres undefined),Potency,[1],inactive
same,Potency,[2],inactive
same,activation,[3],1.86%
same,Potency,[4],inactive
CC(C)C1(C)N=C(c2ncccc2C(=O)O)NC1=O (centres undefined),Potency,[1],inactive
same,activation,[3],0.632%
same,Potency,[4],inactive
same,Potency,[7],inactive
same,Potency,[5],inactive
same,Potency,[8],inactive
same,outcome,[9],inactive
COP(=O)(OC)OC(Br)C(Cl)(Cl)Br (centres undefined),Potency,[1],inactive
same,activation,[6],4.22%
same,Potency,[7],22.4 µM (active)
same,Potency,[5],inactive
same,activity change % (negative = inhibition),[10],-62.2%
same,Potency,[8],24.3 µM (active)
Nc1cccc(Cl)c1Cl,Potency,[1],inactive
same,Potency,[2],inactive
same,activation,[3],0.21%
same,Potency,[4],inactive
same,Potency,[7],inactive
same,Potency,[8],inactive
same,outcome,[9],inactive
CCOP(=S)(OCC)SCn1c(=O)oc2cc(Cl)ccc21,Potency,[11],0.794 µM (active)
same,Potency,[12],inactive
same,Potency,[13],inactive
same,outcome,[14],inactive
same,Potency,[1],inactive
same,activation,[3],0.851%
same,Potency,[4],inactive
same,Potency,[7],inactive
same,activity change % (negative = inhibition),[10],-26.9%
same,Potency,[8],27.3 µM (active)
CC1(C)CCC(Cc2ccc(Cl)cc2)C1(O)Cn1cncn1 (centres undefined),Potency,[1],inactive
same,Potency,[5],inactive
O=S(=O)(c1ccc(Cl)cc1)c1cc(Cl)c(Cl)cc1Cl,Potency,[1],inactive
same,activation,[3],0.889%
same,Potency,[4],inactive
same,activity change % (negative = inhibition),[10],6.33%
